Assay results published in PubChem BioAssay.
Active and inactive are the calls of the source.

Assays:
[1] = system: Plasmodium falciparum Sir2 (PF13_0152, Sir2A); experiment: pfSir2 binders on small-molecule microarrays, primary screen, biochemical, small-molecule microarray, 635 nm fluorescence (AID 1098); conditions: small-molecule microarray binding, fluorescence 635 nm; higher = more signal;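 further: score merges spot fluorescence intensity with its signal-to-noise ratio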
[2] = small-molecule microarray binders of probe aDKK1, primary screen, biochemical, biotinylated probe, 635/667 nm fluorescence (AID 1099); conditions: higher = more signal;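 further: score merges 667nm spot fluorescence with signal to noise across triplicate slides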
[3] = small-molecule microarray binders of probe aCHRDL2, primary screen, biochemical, biotinylated probe, 635/667 nm fluorescence (AID 1100); conditions: higher = more signal
[4] = splicing luciferase reporter signal modulators, primary screen, spliceosome inhibition project, cell-based, HEK293, splice +/- reporter (AID 1101); conditions: luminescence, 24 h, higher = more signal, called active from +8 up or from −8 down;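 further: HEK293 cells carrying a splicing-competent luciferase reporter gene; test concentration not given here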
[5] = biological target: Fibroblast growth factor 10 (Homo sapiens) (UniProt O15520); experiment: FGF10 binders on small-molecule microarrays, primary screen, biochemical, small-molecule microarray, 635 nm fluorescence (AID 1102); conditions: FGF10 binding, fluorescence 635 nm, higher = more signal
[6] = system: glycogen synthase kinase-3 (GSK3A per assay name; protocol says GSK3B); experiment: GSK3 binders on small-molecule microarrays, primary screen, biochemical, small-molecule microarray, 635 nm fluorescence, GSK3A (AID 1103); conditions: small-molecule microarray binding, fluorescence 635 nm; higher = more signal; further: the record names both GSK3A and GSK3B
[7] = biological target: Epidermal growth factor receptor (Homo sapiens) (UniProt P00533); experiment: EGFR binders on small-molecule microarrays, primary screen, biochemical, small-molecule microarray, 635 nm fluorescence (AID 1104); conditions: EGFR binding, higher = more signal;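 further: score merges 667 nm emission intensity with spot signal to noise over triplicate slides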
[8] = biological target: Follistatin-related protein 3 (Homo sapiens) (UniProt O95633); experiment: FSTL3 binders on small-molecule microarrays, primary screen, biochemical, small-molecule microarray, 635 nm fluorescence (AID 1105); conditions: FSTL3 binding, higher = more signal;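 further: score merges emission near 667 nm and signal to noise per printed spot across three slides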
[9] = biological target: Dickkopf-related protein 1 (Homo sapiens) (UniProt O94907); experiment: DKK1 binders on small-molecule microarrays, primary screen, biochemical, small-molecule microarray, 635 nm fluorescence scan (AID 1106); conditions: DKK1 binding, higher = more signal;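 further: score merges emission near 667 nm with signal to noise over three replicate slides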
[10] = system: Inhibin beta A chain (activin A); experiment: INHBA (activin A) binders on microarrays, primary screen, biochemical, small-molecule microarray, 635 nm fluorescence scan (AID 1107); conditions: small-molecule microarray binding, higher = more signal;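 further: mouse activin A protein probed at 4.33 µg/mL on printed slides; score merges bound-protein fluorescence near 667 nm with spot signal-to-noise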
[11] = system: Human papillomavirus type 1a protein E7 (residues 44-93); experiment: HPV1a E7 fragment binders on microarrays, primary screen, biochemical, small-molecule microarray, residues 44-93, 635 nm fluorescence (AID 1108); conditions: small-molecule microarray binding, fluorescence 635 nm; higher = more signal;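 further: E7 fragment applied at 1 µg/mL in TBST for 1 h at 4 C; score combines spot fluorescence with its signal to noise ratio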
[12] = modulators of HCV replicon luciferase signal, primary screen, HCV replication inhibitor project, Huh7 cells, luciferase reporter (AID 1109); conditions: 48 h, higher = more signal;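 further: huh7 hepatoma cells harbouring a luciferase neomycin HCV replicon reporter; luciferase luminescence as measure of HCV replicon replication; test concentration not given here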
[13] = biological target: Left-right determination factor 2 (Homo sapiens) (UniProt O00292); experiment: LEFTY2 binders on small-molecule microarrays, primary screen, biochemical, small-molecule microarray, 635 nm fluorescence scan (AID 1110); conditions: LEFTY2 binding, higher = more signal
[14] = biological target: Calmodulin-1 (Homo sapiens) (UniProt P0DP23); experiment: CALM1 binders on microarrays, EGTA buffer, profiling panel, biochemical, small-molecule microarray, Cy5-labelled CALM1 (AID 1111); conditions: Cy5-CALM1 binding fluorescence, higher = more signal;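 further: labelled calmodulin applied in Tris saline Tween buffer holding calcium plus EGTA and DTT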
[15] = biological target: Calmodulin-1 (Homo sapiens) (UniProt P0DP23); experiment: calcium-bound CALM1 binders on microarrays, profiling panel, artefact control for SMM control-protein annotation, biochemical, small-molecule microarray, Cy5-labelled CALM1, plus calcium (AID 1112); conditions: Cy5-CALM1 binding fluorescence, higher = more signal;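 further: score merges spot fluorescence with signal to noise from triplicate slides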
[16] = small-molecule microarray binders of probe aWnt5a, primary screen, biochemical, biotinylated probe, 635/667 nm fluorescence (AID 1113); conditions: higher = more signal;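 further: score merges 667 nm fluorescence intensity with signal-to-noise per printed feature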
[17] = small-molecule microarray binders of probe aShh, primary screen, biochemical, biotinylated probe, 635/667 nm fluorescence (AID 1114); conditions: higher = more signal;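 further: probe is biotin-labelled aShh protein from a stem cell growth factor screen; measures binding of labelled protein to compounds printed on the slide; score merges feature fluorescence at 667 nm with signal-to-noise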
[18] = small-molecule microarray binders of probe aNog, primary screen, biochemical, biotinylated probe, 635/667 nm fluorescence (AID 1115); conditions: higher = more signal;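 further: probe is biotinylated aNog protein used at 0.15 µg/mL for 1 h at 4 C; z-score combines 667 nm fluorescence of each spot with its signal to noise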
[19] = biological target: Torsin-1A-interacting protein 1 (Homo sapiens) (UniProt Q5JTV8); experiment: LAP1 binders from COS7 cell lysate, primary screen, small-molecule microarray, 635/667 nm fluorescence (AID 1116); conditions: COS7-hLAP1 lysate binding, 635 nm fluorescence, higher = more signal
[20] = biological target: Alpha-bungarotoxin (Bungarus multicinctus) (UniProt P60615); experiment: alpha-bungarotoxin binders on microarray, profiling panel, artefact control for SMM control protein annotation, biochemical, small-molecule microarray, Alexa647 label, 635/667 nm fluorescence (AID 1117); conditions: alpha-BTX-A647 binding fluorescence, higher = more signal
Alpha-bungarotoxin (Bungarus multicinctus), sequence (P60615 whole entry, looked up): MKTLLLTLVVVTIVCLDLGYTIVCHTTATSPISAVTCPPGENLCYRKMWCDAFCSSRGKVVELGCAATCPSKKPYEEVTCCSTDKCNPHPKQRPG

Epidermal growth factor receptor (Homo sapiens), sequence (P00533 whole entry, looked up): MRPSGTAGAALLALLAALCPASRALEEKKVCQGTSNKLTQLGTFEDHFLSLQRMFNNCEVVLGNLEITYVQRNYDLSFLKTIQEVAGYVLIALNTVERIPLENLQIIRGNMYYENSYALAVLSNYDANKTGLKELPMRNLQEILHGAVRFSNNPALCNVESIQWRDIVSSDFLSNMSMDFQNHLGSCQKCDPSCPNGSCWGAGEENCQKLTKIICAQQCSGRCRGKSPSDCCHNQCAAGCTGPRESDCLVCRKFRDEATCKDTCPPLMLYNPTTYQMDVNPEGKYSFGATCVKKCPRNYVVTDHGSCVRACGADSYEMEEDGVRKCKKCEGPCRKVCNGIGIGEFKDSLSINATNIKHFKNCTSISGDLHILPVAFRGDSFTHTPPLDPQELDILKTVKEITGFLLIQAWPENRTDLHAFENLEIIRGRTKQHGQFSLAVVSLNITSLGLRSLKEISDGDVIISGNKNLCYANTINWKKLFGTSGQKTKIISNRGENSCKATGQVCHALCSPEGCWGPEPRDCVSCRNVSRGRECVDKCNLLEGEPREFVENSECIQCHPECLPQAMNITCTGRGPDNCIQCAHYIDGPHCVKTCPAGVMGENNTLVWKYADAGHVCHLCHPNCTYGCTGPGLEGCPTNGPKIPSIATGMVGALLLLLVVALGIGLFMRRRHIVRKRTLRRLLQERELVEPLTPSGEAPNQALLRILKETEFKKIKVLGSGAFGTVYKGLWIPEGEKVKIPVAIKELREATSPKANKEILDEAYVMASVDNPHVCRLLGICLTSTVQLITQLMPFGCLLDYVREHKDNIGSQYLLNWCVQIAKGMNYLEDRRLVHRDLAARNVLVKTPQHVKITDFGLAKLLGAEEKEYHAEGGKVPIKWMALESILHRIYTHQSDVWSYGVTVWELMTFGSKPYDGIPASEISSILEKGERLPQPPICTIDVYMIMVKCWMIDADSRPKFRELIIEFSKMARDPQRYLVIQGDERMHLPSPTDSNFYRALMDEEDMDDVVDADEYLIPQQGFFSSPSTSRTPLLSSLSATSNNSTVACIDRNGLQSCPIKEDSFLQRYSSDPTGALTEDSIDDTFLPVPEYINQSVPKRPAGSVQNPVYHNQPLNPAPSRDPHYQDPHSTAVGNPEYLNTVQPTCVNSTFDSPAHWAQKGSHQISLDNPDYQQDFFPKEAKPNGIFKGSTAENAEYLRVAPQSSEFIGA
Follistatin-related protein 3 (Homo sapiens), sequence (O95633 whole entry, looked up): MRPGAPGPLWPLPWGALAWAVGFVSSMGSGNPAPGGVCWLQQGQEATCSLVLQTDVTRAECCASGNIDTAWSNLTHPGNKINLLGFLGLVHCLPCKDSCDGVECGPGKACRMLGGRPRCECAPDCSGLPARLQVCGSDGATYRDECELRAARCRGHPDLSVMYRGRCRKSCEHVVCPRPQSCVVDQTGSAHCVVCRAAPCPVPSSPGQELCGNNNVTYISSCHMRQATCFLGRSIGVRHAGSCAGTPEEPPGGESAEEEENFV
Fibroblast growth factor 10 (Homo sapiens), sequence (O15520 whole entry, looked up): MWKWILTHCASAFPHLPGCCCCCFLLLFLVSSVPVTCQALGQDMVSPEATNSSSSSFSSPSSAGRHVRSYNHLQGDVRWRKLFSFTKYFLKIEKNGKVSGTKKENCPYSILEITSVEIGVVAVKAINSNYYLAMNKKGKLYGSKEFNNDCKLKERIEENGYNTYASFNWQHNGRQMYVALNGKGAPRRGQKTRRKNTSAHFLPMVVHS
Torsin-1A-interacting protein 1 (Homo sapiens), sequence (Q5JTV8 whole entry, looked up): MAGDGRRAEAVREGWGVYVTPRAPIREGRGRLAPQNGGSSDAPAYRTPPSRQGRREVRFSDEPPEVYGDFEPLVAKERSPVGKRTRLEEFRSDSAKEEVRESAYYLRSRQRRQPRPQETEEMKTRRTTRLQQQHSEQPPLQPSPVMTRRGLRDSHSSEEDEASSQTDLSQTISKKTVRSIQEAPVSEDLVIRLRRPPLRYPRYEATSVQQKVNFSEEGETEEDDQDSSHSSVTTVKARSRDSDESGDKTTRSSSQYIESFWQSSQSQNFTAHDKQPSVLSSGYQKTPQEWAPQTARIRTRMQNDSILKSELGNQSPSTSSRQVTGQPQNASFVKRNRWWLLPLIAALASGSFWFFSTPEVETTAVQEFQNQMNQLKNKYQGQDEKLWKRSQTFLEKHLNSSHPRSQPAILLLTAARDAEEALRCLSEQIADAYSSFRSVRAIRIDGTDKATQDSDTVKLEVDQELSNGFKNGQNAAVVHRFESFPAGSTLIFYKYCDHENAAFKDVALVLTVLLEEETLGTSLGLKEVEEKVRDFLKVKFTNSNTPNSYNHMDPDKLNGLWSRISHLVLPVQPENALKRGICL
Dickkopf-related protein 1 (Homo sapiens), sequence (O94907 whole entry, looked up): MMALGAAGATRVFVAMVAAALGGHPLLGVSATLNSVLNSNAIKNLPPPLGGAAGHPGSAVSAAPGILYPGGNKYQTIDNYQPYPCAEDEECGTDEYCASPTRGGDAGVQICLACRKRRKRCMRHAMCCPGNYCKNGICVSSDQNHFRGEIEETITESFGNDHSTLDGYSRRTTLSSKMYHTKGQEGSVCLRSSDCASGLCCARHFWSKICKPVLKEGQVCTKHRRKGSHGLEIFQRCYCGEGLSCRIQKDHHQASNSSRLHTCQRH
Left-right determination factor 2 (Homo sapiens), sequence (O00292 whole entry, looked up): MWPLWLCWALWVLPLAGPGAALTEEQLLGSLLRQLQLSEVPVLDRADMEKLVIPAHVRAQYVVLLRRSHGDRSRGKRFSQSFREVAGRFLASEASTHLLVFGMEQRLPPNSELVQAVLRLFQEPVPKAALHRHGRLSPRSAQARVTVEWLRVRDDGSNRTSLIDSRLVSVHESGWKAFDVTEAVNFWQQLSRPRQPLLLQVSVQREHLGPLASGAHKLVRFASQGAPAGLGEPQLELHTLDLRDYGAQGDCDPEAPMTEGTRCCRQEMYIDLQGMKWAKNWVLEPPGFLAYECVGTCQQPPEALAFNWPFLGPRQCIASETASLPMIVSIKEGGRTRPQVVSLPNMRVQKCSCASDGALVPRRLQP

| Compound | composite z-score [1] | composite z-score [2] | composite z-score [3] | z-score [4] | composite z-score [5] | composite z-score [6] | composite z-score [7] | composite z-score [8] | composite z-score [9] | composite z-score [10] | composite z-score [11] | z-score [12] | composite z-score [13] | composite z-score [14] | composite z-score [15] | composite z-score [16] | composite z-score [17] | composite z-score [18] | composite z-score [19] | composite z-score [20] |
| --- | --- | --- | --- | --- | --- | --- | --- | --- | --- | --- | --- | --- | --- | --- | --- | --- | --- | --- | --- | --- |
| C[C@H]1C=CCC(=O)OC[C@H](C)C(=O)N2CCC[C@H]2C(=O)OC1 | 1.01 | -0.235 | -1.53 | -0.0436 (inactive) | 1.47 | 1.29 | 1.73 | 1.48 | 2.11 | -0.626 | -2.34 | -0.971 | 1.62 | -0.774 | -1.82 | -0.174 | -0.0709 | -0.137 | 1.71 | -0.477 |
| CCN1C(C)=C(C(=O)OC)[C@@H](c2ccccc2)N2C(=O)[C@](O)(C(=O)OC)CC(C(C)=O)=C12 | -0.166 | -0.324 | -0.745 | 0.15 (inactive) | 0.302 | 0.489 | 0.633 | 0.557 | 0.514 | 0.423 | 0.285 | 0.308 | 0.784 | -0.232 | -0.604 | -0.0037 | -0.179 | 0.0511 | 0.455 | 0.371 |
| COc1ccc(COC(=O)NN=C2C[C@@H](O)[C@@H](O)[C@@H]3[C@@H]4C(=O)N(Cc5ccccc5)C(=O)[C@@H]4CC[C@@H]23)cc1 | 0.0233 | -0.12 | -0.249 | -0.221 (inactive) | 0.193 | 0.256 | 0.375 | 0.253 | 0.227 | -0.0039 | 0.183 | 0.605 | 0.379 | -0.234 | -0.515 | -0.128 | 0.0278 | -0.216 | 0.0762 | -0.125 |
| O=C1[C@H]2[C@H]3[C@H](O)[C@H](O)CC(=NOC[C@@H](O)COCc4ccco4)[C@@H]3CC[C@H]2C(=O)N1c1cccc(Oc2ccccc2)c1 | -0.042 | -0.334 | -0.885 | -0.33 (inactive) | -0.25 | -0.91 | -0.094 | -0.213 | 0.461 | 0.831 | -0.645 | -0.739 | 0.103 | 0.0705 | -0.511 | -0.0758 | -0.289 | -0.29 | -0.0841 | 0.534 |
| Cc1ccc(C(C)C)n1C(=O)OC(C)(C)C | -0.0286 | -0.271 | -0.611 | -1.45 (inactive) | 0.789 | 0.61 | 0.55 | 0.807 | 0.768 | -0.124 | 0.471 | 1.85 | 0.587 | -0.159 | -0.659 | -0.0704 | -0.13 | -0.255 | 0.241 | 0.0251 |
| CCOC(=O)NN=C1C[C@@H](O)[C@@H](O)[C@@H]2[C@@H]3C(=O)N(CC)C(=O)[C@@H]3CC[C@H]12 | -0.04 | -0.115 | -0.254 | -0.322 (inactive) | 0.125 | -0.256 | 0.283 | -0.188 | 0.191 | -0.145 | -0.307 | 0.276 | 0.346 | -0.317 | -0.325 | -0.176 | -0.0813 | -0.244 | 0.0626 | -0.113 |
| COc1ccc(O[C@H]2C=C[C@@H](c3ccccc3)O[C@@H]2COC(=O)NCc2cccc3ccccc23)cc1 | -0.101 | 0.0187 | 0.173 | -0.134 (inactive) | 0.0748 | -0.131 | -0.168 | 0.1 | 0.269 | 0.763 | 0.125 | -2.19 | -0.0808 | -0.413 | -0.329 | -0.104 | 0.23 | -0.116 | 0.469 | 0.33 |
| CON=C1c2cc(OC)ccc2O[C@H](c2cccc(OC)c2)[C@H]1O | 0.386 | -0.0086 | -0.365 | -0.268 (inactive) | 0.934 | 0.498 | 0.52 | 0.81 | 0.636 | 0.593 | 0.365 | 7.91 | 0.601 | -0.332 | -0.729 | -0.0165 | 0.172 | -0.0211 | 0.646 | -0.0531 |
| CCOC(=O)CCN1C(=O)[C@H]2[C@H]3[C@H](O)[C@H](O)CC(=NNC(=O)OCc4ccccc4)[C@H]3CC[C@H]2C1=O | 0.108 | -0.467 | -1.17 | 0.325 (inactive) | -0.193 | -0.296 | 0.345 | 0.373 | 0.766 | 1.62 | -0.994 | 0.283 | 0.863 | -1.01 | -1.23 | -0.0045 | -0.138 | -0.0091 | 0.264 | -0.245 |
| CC(CCC(=O)OC[C@H]1O[C@H](C#Cc2ccccc2)C=C[C@@H]1Oc1ccc(C)cc1)=NO[C@@H](C)c1cc(-c2c(C)cc(C)cc2C)no1 | 0.199 | -0.293 | -0.0256 | 0.0536 (inactive) | -1.43 | -1.48 | -0.983 | -1.27 | -0.465 | 0.486 | -0.612 | -0.824 | -0.547 | -0.413 | -0.262 | -0.232 | 0.0121 | -0.118 | 0.328 | 0.326 |
| CCN1C(=O)[C@H]2[C@H]3[C@H](O)[C@H](O)CC(=NNC(=O)OCc4ccccc4)[C@@H]3CC[C@H]2C1=O | -0.16 | 0.118 | 0.78 | -0.176 (inactive) | -0.163 | -0.612 | -0.241 | -0.0709 | 0.131 | -0.291 | -0.577 | 0.232 | -0.0089 | -0.0328 | -0.285 | -0.0405 | -0.0463 | -0.0879 | -0.399 | 0.645 |
